HT1080NT lethal: kills 2HG-producing HT-1080-NT fibrosarcoma cells | HT-1080-NT fibrosarcoma viability, CellTiter-Glo ATP luminescence, 48 h | Potency, µM (highest dose often 46.1 µM), inactives show at the highest dose activity, negative = less viability, hits mostly cytotoxic | 360,000 compounds, 1.6% hits | AID 686970;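 note: NT is the 2HG producing partner of a matched IDH1 knockdown line; potency is the fitted concentration of half-maximal effect; 0% = DMSO-treated cells and -100% = media-only wells without cells; nearly all actives have a fitted effect of over 55% in size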
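Read-out is CellTiter-Glo luminescence after 10 minutes at room temperature, following 48 hours' compound treatment of HT-1080-NT cells (750 cells/well, RPMI, 5% FBS, 37 degrees C).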
ELG1 DNA repair: inhibitors of ELG1-dependent DNA repair in HEK293T cells; HEK293T ELG1-luciferase reporter, luminescence, 16 h; DNA damage induced by 5-fluorouridine; Potency, µM (top dose mostly 46.1 µM), inactives show top-dose activity change, negative = inhibition, usual class: inhibitors; 330,000 compounds, 2.3% hits; AID 504467; note: potency is the fitted concentration of half-maximal effect; nearly all actives have a fitted effect of over 55% in size
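Quantitative HTS, concentration-response format. 2,000 cells/well co-treated with 5-fluorouridine and compound, 16 hr in 5% CO2 at 37 °C; ONE-Glo luminescence read after 30 min.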
DT40 TDP1 no CPT: qHTS for Inhibitors of human tyrosyl-DNA phosphodiesterase 1 (TDP1): qHTS in cells in absence of CPT | DT40 Tdp1-/- hTDP1 cells, no CPT, ATP luminescence, 48 h | Potency, µM (doses to about 46.2 µM), for inactives: at the top dose activity change, negative = growth inhibition, actives largely listed as inhibitors | 420,000 compounds, 15% hits; note: potency is the fitted concentration of half-maximal effect; nearly all actives have a fitted effect of over 55% in size
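Cells were dispensed at 400 per well, compounds added by pin tool, plates incubated ≥48 hr at 37 °C, then CellTiter-Glo added for 30 min at room temperature before luminescence reading. Line: DT40 Tdp1-/- complemented with hTDP1; camptothecin omitted.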
DT40 TDP1 CPT: growth inhibition of DT40 Tdp1-/-;hTDP1 cells with camptothecin (screen for TDP1 inhibitors). chicken DT40 Tdp1-/-;hTDP1 cells + 20 nM CPT, ATP luminescence, 48 h. Potency, µM (titrated, usually from 46.2 µM), for the others: at the highest dose activity change, negative = growth inhibition, actives largely listed as inhibitors. 420,000 compounds, 12% hits; note: potency is the fitted concentration of half-maximal effect; nearly all actives have a fitted effect of over 55% in size
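Cell growth measured by CellTiter-Glo luminescence after a minimum 48 h, 37 C compound exposure with 20 nM CPT in Tdp1-knockout DT40 cells stably expressing hTDP1, seeded 400/well; qHTS titration format.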
IL-1B inflam inh: inhibitors of inflammasome signaling (IL-1 beta secretion); THP-1 LPS/ATP IL-1B secretion, AlphaLISA, 16 h; stronger effect = lower value; activity change, % at 57.5 µM; 360,000 compounds, 4.7% hits; in the data active = activity change below about -50%; inconclusive = mostly about -30% to -49%
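Secreted IL-1B measured by AlphaLISA bead assay after 16 h compound exposure of THP-1 cells; compounds (final up to 57.5 uM) added 1 h before LPS (250 ng/mL) and ATP (1.25 mM) stimulation; lower signal means less secretion.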
HT1080 IDH1KD tx: toxicity to HT-1080 IDH1 knockdown cells (counter line). HT-1080 IDH1 knockdown viability, ATP luminescence, 48 h. Potency, µM (titrated, usually from 46.1 µM), inactives show at the highest dose activity, negative = toxicity, most hits filed as cytotoxic. 360,000 compounds, 2% hits. AID 686971;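 note: potency is the fitted concentration of half-maximal effect; 0% = DMSO wells and -100% = cell-free medium wells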
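Using the IDH1-knockdown HT-1080 line run in the same batch and compound series as the NT line, viability after 48 h at 37 °C was determined by CellTiter-Glo luminescence and expressed as % activity.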
* = called active by the depositor; ? = inconclusive; / = no result shown. A selection: hits, their analogues and other compounds. The true share with any hit is near 19%. Unless noted, calls come from the whole dose curve; as a rule, active = well fitted curve in the direction sought with a large enough effect; inconclusive = small, poorly fitted or top-dose-only effect, or another doubt; inactive = no such curve, though single readings can be large; an effect the other way counts as inactive or inconclusive. Unless noted, % is set by controls: 0 for no effect and ±100 for the full control effect.

SMILES | HT1080NT lethal | ELG1 DNA repair | DT40 TDP1 no CPT | DT40 TDP1 CPT | IL-1B inflam inh | HT1080 IDH1KD tx
Fc1ccc(-c2n[nH]c(=S)n2Cc2ccccc2)cc1 | 12% | 0% | -3% | 13% | 28 | 8%
O=C1CCN(Cc2ccc(Cl)cc2Cl)C(=O)N1 | 0% | / | -3% | 10% | -2 | -9%
C[N+]1(CC(=O)c2ccc(-c3ccccc3)cc2)CCOCC1 | / | / | -16% | ? | / | /
O=C(N/N=C/c1ccc([N+](=O)[O-])s1)c1ccccc1 | -10% | ? | 4.1µM* | 4.6µM* | ? | -13%
C[C@H](CO)N1C[C@H](C)[C@@H](CN(C)S(C)(=O)=O)Oc2ccc(NC(=O)c3ccncc3)cc2C1=O | 20% | 18% | 8% | -1% | 2 | 17%
COc1ccc(/C=C2/CCc3ccccc3C2=O)cc1CN1CCOCC1 | 3% | ? | 16µM* | 23µM* | -1 | -4%
O=C(CSc1n[nH]c(-c2ccco2)n1)Nc1ccccc1Cl | -1% | -1% | -11% | -1% | ? | -9%
O=C(c1ccc([N+](=O)[O-])cc1)N(Cc1ccccc1)Cc1ccccc1 | 0% | / | ? | -6% | -15 | -12%
COC(=O)c1ccccc1-c1ccc(C(c2c(C)[nH][nH]c2=O)c2c(C)[nH][nH]c2=O)o1 | ? | -3% | 21µM* | ? | ? | ?
O=C1CCC(C(=O)OCC(=O)c2ccccc2)N1 (centres undefined) | 17% | 19% | -24% | ? | 17 | 17%
O=C(Nc1ccncc1)c1ccccc1Cl | -2% | -2% | ? | -13% | -17 | -8%
COCc1nc2ccccc2n1Cc1ccc(C(C)(C)C)cc1 | / | / | 26µM* | 21µM* | / | /
CCOc1ccc(CCNC(=O)c2ccc3c(Cl)c4c(nc3c2)CCCC4)cc1 | / | / | 23µM* | ? | / | /
O=C(NC(=S)Nc1ccc(S(=O)(=O)N2CCCCC2)cc1)c1ccc(Cl)cc1 | -11% | 2% | 10µM* | 16µM* | 9 | -4%
CCOC(=O)c1ccccc1NC(=O)c1cnc(N2CCOCC2)c2ccccc12 | / | / | 16µM* | ? | / | /
CCCCN(C)C(=O)c1cccc(OC2CCN(CC(C)(C)C)CC2)c1 | 2% | -17% | ? | ? | 17 | 3%
O=C(NCC(c1ccco1)N1CCc2ccccc21)c1c(F)cccc1F (centres undefined) | -7% | ? | -28% | ? | -10 | -2%
CC(=O)OC[C@@H]1CN(Cc2ccccc2)C[C@H](n2cnc3c(N4CCN(c5ccccc5)CC4)ncnc32)O1 | -2% | / | 18µM* | 16µM* | 10 | -25%
CC1CCN(Cc2c(C(=O)N/N=C/c3cccc(C(F)(F)F)c3)nnn2-c2nonc2N)CC1 | -18% | -18% | 15µM* | 15µM* | -5 | ?
COc1cc(OC)c(NC(=O)C2=C(C)C(=O)OC23CCN(C(C)=O)CC3)cc1Cl | / | / | 6% | 11% | / | /
O=C(OCN1C(=O)C(=O)c2ccccc21)c1ccc(Cl)cc1 | 4% | 14% | 11% | ? | 3 | 7%
Cc1ccc(N(C)S(=O)(=O)c2c(C)noc2/C=C/N(C)C)cc1 | -17% | 0% | ? | 18µM* | -17 | 2%
Cn1c(/C(C#N)=C(\O)COc2ccc3ccccc3c2)nc2ccccc21 | 6% | 0% | 26µM* | ? | 12 | -2%
COc1ccc(OCC(O)CN(CC(O)COc2ccc(OC)cc2)c2cccc(O)c2)cc1 (centres undefined) | ? | ? | -47% | ? | -50* | ?

Assay outcomes deposited in PubChem BioAssay by National Center for Advancing Translational Sciences (NCATS).
